The assay relates to XIP peptide (Xip251-270). Briefly: compounds binding XIP fragment 251-270 – biochemical, small-molecule microarray, fluorescence 635/667 nm, 0.5 µg/mL protein, primary screen (AID 1183). As to conditions: fluorescence 635 nm, higher = more signal.
For `CO[C@H]1COC(=O)[C@@H](Cc2ccccc2)NC(=O)[C@@H](C)COC(=O)CCC[C@@H]1C`, the composite z-score came to 0.171.

Take `C[C@H]1CC[C@H]2C(=O)O[C@H](COc3ccc(C(C)(C)C)cc3)CN2[C@@H]1c1ccc(Br)cc1`: the composite z-score stood at 0.567.

Consider `CC(C)=NOC[C@@H](C)[C@H](OCc1ccccc1)C(C)C`, for which the composite z-score turned out to be 0.177.

Turning to `CO[C@@H]1COC(=O)[C@H](CCSC)NC(=O)CC=C[C@@H](C)COC(=O)CCC[C@H]1C`, the composite z-score is 0.929.

For `C[C@@H](ON=C1[C@H]2CCn3c(=O)n(-c4ccccc4)c(=O)n3[C@H]2[C@H](O)[C@@H]2O[C@H]12)c1cn([C@@H]2COC[C@H]2O)nn1`, the composite z-score is 0.324.

In the case of `Cc1ccc(S(=O)(=O)N[C@@H]2COC(=O)[C@@H](C)COC(=O)CC=C[C@H]2C)cc1`, the composite z-score stood at 0.038.

Take `CCOC(=O)[C@H](Cc1ccccc1)NC(=O)CCC1CC(OC(=O)NCCc2ccc(F)cc2)CC2(CCCC(COC(=O)NCc3ccccc3)O2)O1` (stereo not given in full): the composite z-score was 0.283.

On to `CC(C)CON=C1C[C@@H](O)[C@@H](O)[C@@H]2[C@@H]3C(=O)N(C4CCCCC4)C(=O)[C@@H]3CC[C@@H]12`, for which the composite z-score was 0.0112.

Take `CCN1C(=O)[C@H]2[C@H]3[C@H](O)[C@H](O)CC(=NNC(=O)OCc4ccc(OC)cc4)[C@@H]3CC[C@H]2C1=O`: the composite z-score was -0.225.

For the molecule `COC(=O)[C@H]1O[C@@H](c2c(OC)c(OC)c(C)c(OC)c2OC)[C@H](C)[C@@H](O)[C@H]1C`, the composite z-score amounted to 0.486.

On to `CC(CCN1CCCCc2nc(C)c(C)cc21)=NO[C@H](C)c1cn([C@H](CO)Cc2ccccc2)nn1`, for which the composite z-score turned out to be 0.542.

As for `COC(=O)CC=C[C@H](C)[C@@H](OCc1cccc(Br)c1)[C@@H](C)[C@H](OC)C1CCCCC1`, the composite z-score came out at 0.768.

Take `C=C(C)C(=O)OCC1CN2[C@@H](CC[C@@H](C)[C@@H]2c2ccc(Br)cc2)C(=O)O1` (stereo not given in full): the composite z-score was 0.446.

For the molecule `CCC(=O)[C@@]1(O)C(=O)N2C(=C3C(=O)OCC[C@@H]31)N(Cc1ccccc1)C(C)=C(C(=O)OC)[C@H]2c1ccccc1`, the composite z-score stood at 0.177.

For the molecule `COc1cccc([C@H]2Oc3ccc(OC)cc3C(=NO[C@H](C)c3cn([C@H](CO)Cc4ccccc4)nn3)[C@@H]2O)c1`, the composite z-score is 0.733.

In the case of `O=C1C[C@@H](O)[C@@H](O)[C@@H]2[C@@H]3C(=O)N(Cc4ccccc4)C(=O)[C@@H]3CC[C@@H]12`, the composite z-score is 0.5.

`CCOC(=O)[C@H](Cc1ccccc1)NC(=O)CCC1CC(OC(=O)NCCc2ccc(F)cc2)CC2(CCCC(COC(=O)NCCc3ccccc3OC)O2)O1` (stereo not given in full): the composite z-score was determined as 0.525.

For the molecule `O=C1C[C@@H](O)[C@@H](O)[C@@H]2[C@@H]3C(=O)N(Cc4ccc5c(c4)OCO5)C(=O)[C@@H]3CC[C@H]12`, the composite z-score stood at 0.0056.

On to `CCOC(=O)[C@H](CC(C)C)NC(=O)CCC1CC(OC(=O)NCCc2ccc(F)cc2)CC2(CCCC(COC(=O)NCCC(C)C)O2)O1` (stereo not given in full), for which the composite z-score is -0.228.

For the molecule `COC(=O)CC=C[C@@H](C)[C@@H](C=NO[C@@H](C)c1cn([C@H](CO)Cc2ccccc2)nn1)OC`, the composite z-score is 0.0522.

For the molecule `C[C@@H](c1ccccc1)N1C(=O)[C@H]2[C@H]3[C@H](O)[C@H](O)CC(=O)[C@H]3CC[C@H]2C1=O`, the composite z-score was 0.251.

With `CC(CCN1CCCCc2nc(C)c(C)cc21)=NOC[C@@H](C)[C@H](OCc1ccccc1)C(C)C`, the composite z-score was -0.3.

Consider `COC(=O)[C@@H]1CC[C@H](C)[C@@H](c2ccc(C)cc2)N1C(=O)c1ccc(C=NO[C@H](C)c2cn([C@@H]3COC[C@H]3O)nn2)cc1`, for which the composite z-score worked out at 0.78.

Regarding `C=CC[C@@H]1C=C[C@H](ON=C(C)CCC(=O)OC[C@H]2O[C@H](C#Cc3ccccc3)C=C[C@@H]2Oc2ccc(C)cc2)[C@@H](CO)O1`, the composite z-score stood at 0.437.

`CON=CC[C@@H]1C=C[C@H](OC(C)=O)[C@@H](COC(C)=O)O1`: the composite z-score was determined as 0.763.

As for `C=Cc1ccc([C@H]2N[C@H](C(=O)O)CC[C@@H]2C)cc1`, the composite z-score is -0.0045.

As to `O=C(NN=C1C[C@@H](O)[C@@H](O)[C@@H]2[C@@H]3C(=O)N(C4CCCCC4)C(=O)[C@@H]3CC[C@@H]12)OCc1ccccc1`, the composite z-score was -0.0414.

Consider `COc1ccc(O[C@H]2C=C[C@@H](c3ccccc3)O[C@@H]2CON=C2[C@H]3CCn4c(=O)n(-c5ccccc5)c(=O)n4[C@H]3[C@H](O)[C@@H]3O[C@H]23)cc1`, for which the composite z-score was determined as 0.742.

On to `CCOC(=O)[C@H](Cc1ccccc1)NC(=O)CCC1CC(OC(=O)NCc2cccc3ccccc23)CC2(CCCC(COC(=O)NCCC(C)C)O2)O1` (stereo not given in full), for which the composite z-score came to 0.027.

As for `CC(=O)OC[C@H]1O[C@H](C#Cc2ccccc2)C=C[C@@H]1OC(C)=O`, the composite z-score stood at 0.823.
